Inconclusive results are not listed. A call without a number means that no potency is given here. Active and inactive are the calls of the source. Calls follow the shape of the dose curve; as a rule, active = well fitted curve in the direction sought with a large enough effect; inconclusive = small, poorly fitted or top-dose-only effect, or another doubt; inactive = no such curve, though single readings can be large or run the other way.

The values below come from PubChem BioAssay AID2513 (National Center for Advancing Translational Sciences (NCATS), 2010).

This experiment can be described thus: Counterscreen Assay for Enhancers of SMN2 Splice Variant Expression: Modulation of SMN1 Expression for Probe SAR. To be noted: HEK293 SMN1-luciferase reporter, luminescence, 30-36 h; series mostly up to 46.1 µM. The source says:
NIH Chemical Genomics Center [NCGC] NIH Molecular Libraries Probe Production centers Network [MLPCN] MLPCN Grant: R03 MH084179-01 Assay Submitter (PI): Elliot Androphy NCGC Assay Overview: Spinal muscular atrophy (SMA) is caused by insufficient levels of the survival motor neuron protein SMN. The SMN locus on chromosome 5q13 contains two inverted copies of SMN called SMN1 and SMN2 which are 99% identical at the amino acid level. SMN1 is a fully functional protein and SMN2 skips exon 7 90% of the time. Skipping of exon 7 produces non-functional protein product. 10% of the SMN2 protein includes exon 7 and is fully functional. In the SMA disease state, mutations in the SMN1 locus are the cause of the disease state. Because only 10% of SMN2 is of the fully functional form, it is not sufficient to overcome the deficiency produced by the loss of the SMN1 product. A therapy that either increase the amount of SMN2 product made or to increase the inclusion of exon 7 has been proposed for the treatment of SMA. We have designed an assay to identify small molecules that can increase the amount of functional SMN2 product by appending a luciferase reporter gene after the native SMN2 gene, such that inclusion of exon 7 in the expressed product places the luciferase sequence in frame, thus generating functional luciferase enzyme. As a counterscreen for nonspecific modulators of expression, we have run compounds through a similar assay that measures expression of an SMN1-luciferase chimera.
NCGC Assay Protocol Summary: This screen utilizes a luciferase reporter gene assay, combining the promoter with the major portion of the native SMN1 cDNA (exons 1 -7, intron 8 , exon 8 fused to luciferase) stably expressed in HEK293 cells. Compounds that increase luciferase signal presumably enhance expression of the functional SMN1 splice variant. Passaging media contained DMEM w/ glutamax (+phenol red) 10% FCS, 1x pen/strep, 200 ug/ml hygro, 1x sodium pyruvate. Assay media contained DMEM w/ glutamax (-phenol red) 10% FCS, 1x pen strep, 1x pyruvate Sequence, Parameter, Value, Description (1) Cells, 5 uL, 2000 cells/well, 1536 TC treated White solid bottom plate (2) Time, 10-12 hours, 37C 5% CO2 (3) Compound, 23 nl, MLSMR Library (4) Control Compound, 23 nL, Sodium butyrate st 4.5mM (final) conc (5) Time, 30-36 hours, 37C 5% CO2 (6) Reagent, 3 ul, One Glo (TM) from Promega (7) Time, 5-15 minutes, Room temp (8) Detector, Viewlux: luminescent read, 60 second integration, high speed 2x binning Keywords: Spinal muscular atrophy, SMA, SMN2, high throughput screening, MLSMR, MLPCN, NIH Roadmap, qHTS and NCGC
For `Cn1ccc2cc(-c3csc(N4CCC(C(N)=O)CC4)n3)ccc21`, the Potency entry was “inactive”.

`NC(=O)C1CCN(c2nc(-c3ccccc3Br)cs2)CC1`: the Potency result was “inactive”.

Consider `CC(=O)c1ccc(-c2csc(N3CCC(C(N)=O)CC3)n2)cc1`, for which the Potency entry was “inactive”.

For the compound `CN(C)C(=O)c1cccc(-c2csc(N3CCC(C(N)=O)CC3)n2)c1`, the Potency result was “inactive”.

As to `COc1ccc(-c2csc(N3CCC(C(N)=O)CC3)n2)cc1`, the Potency entry was “inactive”.

Turning to `NC(=O)C1CCN(c2nc(-c3ccc4occc(=O)c4c3)cs2)CC1`, the Potency result was “inactive”.

Take `Brc1ccc(-c2csc(N3CCCCC3)n2)cc1`: the Potency result was “inactive”.

As to `CS(=O)(=O)c1ccccc1-c1csc(N2CCC(C(N)=O)CC2)n1`, the Potency result is “inactive”.

Regarding `CS(=O)(=O)c1cccc(-c2csc(N3CCC(C(N)=O)CC3)n2)c1`, the Potency result was “inactive”.

In the case of `NC(=O)C1CCN(c2nc(-c3ccccc3N)cs2)CC1`, the Potency result is “inactive”.

Consider `CC(=O)c1cccc(-c2csc(N3CCC(C(N)=O)CC3)n2)c1`, for which the Potency result is “inactive”.

`NC(=O)C1CCN(c2nc(-c3ccccc3F)cs2)CC1`: the Potency entry was “inactive”.

With `Cc1noc(C)c1-c1csc(N2CCC(C(N)=O)CC2)n1`, the Potency entry was “inactive”.

As for `NC(=O)C1CCN(c2nc(-c3ccc4ccccc4c3)cs2)CC1`, the Potency result was “inactive”.

Consider `NC(=O)C1CCN(c2nc(-c3cc4ccccc4o3)cs2)CC1`, for which the Potency result is “inactive”.

For `NC(=O)C1CCN(c2nc(-c3cccc(N)c3)cs2)CC1`, the Potency entry is “inactive”.

In the case of `NC(=O)C1CCN(c2nc(-c3cccnc3)cs2)CC1`, the Potency entry is “inactive”.

Regarding `NC(=O)C1CCN(c2nc(-c3cccs3)cs2)CC1`, the Potency entry is “inactive”.

As for `NC(=O)C1CCN(c2nc(-c3ccccc3-c3ccccc3)cs2)CC1`, the Potency entry is “inactive”.

For the compound `CN(C)c1ccccc1-c1csc(N2CCC(C(N)=O)CC2)n1`, the Potency result is “inactive”.

As to `NC(=O)C1CCN(c2nc(-c3ccc4c(c3)OCCO4)cs2)CC1`, the Potency is 19.4 µM (active).

Turning to `NC(=O)C1CCN(c2nc(-c3ccccc3C(F)(F)F)cs2)CC1`, the Potency result is “inactive”.

Take `NC(=O)C1CCN(c2nc(-c3cccc(Cl)c3)cs2)CC1`: the Potency entry is “inactive”.
